An excerpt weighted towards active compounds, which were near 2.4% of everything screened.
Cruzain inh noDet: inhibitors of Trypanosoma cruzi cruzain without detergent; purified cruzain, Z-FR-AMC fluorescence, no detergent; P25779; Potency, µM, without a hit: max response, negative = inhibition, most hits filed as inhibitors; 200,000 compounds, 2.3% hits;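 also: plate controls were enzyme without inhibitor for no effect and buffer without enzyme for full effect; nearly all actives have a fitted effect of over 40% in size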
Target sequence (P25779 123-467 limits assumed): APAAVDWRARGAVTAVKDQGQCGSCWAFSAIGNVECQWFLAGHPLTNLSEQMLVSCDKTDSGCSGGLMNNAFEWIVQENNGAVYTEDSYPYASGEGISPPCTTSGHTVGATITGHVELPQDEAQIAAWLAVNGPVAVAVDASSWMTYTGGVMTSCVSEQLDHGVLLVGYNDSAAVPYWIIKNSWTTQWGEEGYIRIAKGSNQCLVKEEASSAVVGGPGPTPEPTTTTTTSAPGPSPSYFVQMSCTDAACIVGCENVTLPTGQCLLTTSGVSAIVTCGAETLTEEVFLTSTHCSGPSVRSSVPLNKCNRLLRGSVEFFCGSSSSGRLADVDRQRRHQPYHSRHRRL
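Purified cruzain at 1.5 nM, pre-incubated 15 min with compound at room temperature in 100 mM sodium acetate pH 5.5, 5 mM DTT, 0.00005% Triton X-100. Reaction started with 2 uM Z-FR-AMC; AMC fluorescence increase over 60 s gives rate.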
Cruzain inh Det: cruzain (T. cruzi) inhibition with detergent; purified cruzain, Z-FR-AMC fluorescence, 0.01% Triton; AID 1478; 200,000 compounds, 0.43% hits; Potency, µM, for the others: max response, negative = inhibition, usual class: inhibitors;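 also: plate controls were neutral wells for no effect and buffer without enzyme for full effect; nearly all actives have a fitted effect of over 40% in size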
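Detergent-containing arm of a paired screen for aggregation-based inhibition: 0.01% Triton X-100 present. Cruzain at 1.5 nM cleaved 2 uM Z-FR-AMC at pH 5.5 with 5 mM DTT; AMC fluorescence gain over 60 s measured activity.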
The depositor's hits bear a star; ? = inconclusive. Calls follow the shape of the dose curve; as a rule, active = well fitted curve in the direction sought with a large enough effect; inconclusive = small, poorly fitted or top-dose-only effect, or another doubt; inactive = no such curve, though single readings can be large; an effect the other way counts as inactive or inconclusive. Potency is read from the fitted curve at half-maximal effect.

SMILES | Cruzain inh noDet | Cruzain inh Det
COc1ccc(CNC(=O)c2cccc(N3CCCS3(=O)=O)c2)cc1OC | -2% | -1%
COc1ccc(NC(=O)c2cn(-c3ccccc3)nc2-c2ccc(C)cc2)cc1 | -19% | -5%
COc1ccc(C(=O)/C=C/c2ccc(N3CCCCC3)c([N+](=O)[O-])c2)cc1 | -17% | -5%
COc1ccc(C(=O)Nc2ccc(NC(=O)c3cccs3)cc2)cc1OC | -27% | -1%
CN(C)NC(=S)Nc1ccc(Cl)cc1 | 17% | 6%
CCOc1ccc2nc(NC(=O)CS(=O)(=O)c3ccc(Cl)cc3)sc2c1 | 5µM* | -10%
CCOC(=O)c1ccc(N2C(=O)c3n[nH]c(-c4cccs4)c3C2c2ccc(Cl)cc2Cl)cc1 (stereo not given) | 20µM* | -1%
Cc1cccc(-n2c3nc(=O)n(C)c(=O)c-3cc3ccc(Cl)cc32)c1C | -1% | -1%
CCOc1ccc(NS(=O)(=O)c2ccc3[nH]cc(C(=O)NCCc4ccccc4)c(=O)c3c2)cc1 | 14% | -2%
COc1ccc(N2CCN(S(=O)(=O)CCNC(=O)COc3ccccc3F)CC2)cc1 | 1% | -2%
Cn1cc(C(=O)NCCc2ccc(Cl)cc2)c(=O)c2cc(S(=O)(=O)N3CCOCC3)ccc21 | -8% | 0%
COc1ccc(Cl)cc1NC(=O)c1cc(-c2ccccc2O)n[nH]1 | 10µM* | -2%
N#CC1=C(N)Oc2c(ccc3ccccc23)C1c1ccsc1 (stereo not given) | -21% | -12%
O=CCCCC=O | -6% | 6%
COc1ccc(/C=C/C(=O)c2ccc(Cl)cc2)c(OC)c1 | 1% | -6%
COc1cc(NC(=O)CN2C(=O)NC(C)(c3ccccc3)C2=O)c(C)cc1[N+](=O)[O-] (stereo not given) | -11% | -5%
COc1cc(OC)cc(-c2nc3ccccc3c(=O)n2OC(=O)c2ccc(Br)cc2)c1 | 25µM* | -2%
CCc1ccc(CCC(=O)Nc2sc3c(c2C#N)CCCC3)o1 | 25µM* | -1%
Cc1ccc(C)c(CN2C(=O)c3ccccc3S(=O)(=O)c3ccc(C(=O)N4CCN(C)CC4)cc32)c1 | 1% | 1%
Cc1cc(C)cc(NC(=O)CSc2nnc(CNC(=O)c3c(F)cccc3Cl)o2)c1 | -6% | 1%
CCC(C)NC(=O)COC(=O)c1ccccc1OCC(=O)Nc1ccc(Br)cc1 (stereo not given) | 15% | 3%
COc1cc2cc(C(N)=O)c(N)nc2cc1OC | 16µM* | 28µM*
Cc1cc(C)cc(OCC(=O)Nc2ccc(N3CCCC3)cc2)c1 | 4µM* | ?
COc1cccc(NC(=O)c2cccc3c(=O)c4c([nH]c23)CCCC4)c1 | 17% | -5%
CCCCSCCCNC(=O)c1cn(CC)c2ccc(S(=O)(=O)N(C)C3CCCCC3)cc2c1=O | ? | -8%
SMILES | Cruzain inh noDet | Cruzain inh Det
COc1ccc(NC(=O)N2CCN(S(=O)(=O)c3ccc4c(ccn4C)c3)CC2)cc1OC | ? | -3%
COc1ccc(CCNC(=O)c2c(O)nc3c(C)cccn3c2=O)cc1 | ? | -8%
CCOC(=O)c1c(C)[nH]c(CCC(=O)NCCCN2CCN(c3ccccc3F)CC2)c1C | 12% | 4%
CC(=O)OC1CCC2(C)C(=CCC3C2CCC2(C)C3C[C@@H]3O[C@]32C(C)=O)C1 (stereo not given in full) | -1% | 0%
COc1ccc(-c2[nH]ncc2C(=O)NCc2ccccc2C)cc1 | -4% | 0%
COc1ccc(COc2cc(-c3cccc(OC)c3)nc3ccc(NC(=O)c4ccc(OC)cc4)cc23)cc1 | 7.9µM* | 2%
CN(C)c1ccc(C(CNC(=O)c2ccc(C#N)cc2)c2c[nH]c3ccccc23)cc1 (stereo not given) | ? | -11%
Cc1cc(N)ccc1N1CCCC1 | 16µM* | ?
O=C1c2cccc3cccc(c23)C(=O)N1OS(=O)(=O)c1ccccc1 | 0% | -13%
CC(=O)c1cccc(NC(=O)CSc2nc3ccccc3nc2Cc2ccc(F)cc2)c1 | 7% | 5%
CN(C)c1ccc(C(CNS(=O)(=O)c2ccc(F)cc2)c2c[nH]c3ccccc23)cc1 (stereo not given) | 32µM* | -10%
COc1ccc(-c2csc(N(CC3CCCO3)C(=O)c3ccc(C)cc3)n2)cc1 (stereo not given) | 20µM* | -4%
Cc1cc(C)nc(SCc2cc(=O)c(OC(=O)c3ccco3)co2)n1 | ? | 25µM*
CCNc1nc(SC(C(C)=O)C(C)=O)nc(N(C)C)n1 | -2% | 5%
CCOC(=O)c1c(C)n(Cc2ccco2)c2c1cc(O)c1ccccc12 | 25µM* | -2%
O=C(NCCC1=CCCCC1)c1ccc2c(c1)N(Cc1ccc(Cl)cc1)C(=O)c1ccccc1S2(=O)=O | 32µM* | -1%
CCCC(=O)NCC(c1ccc2c(c1)OCO2)N1CCN(c2ccccc2)CC1 (stereo not given) | -12% | 0%
COc1ccc(C)cc1NC(=O)Cn1c(=O)c(C(F)(F)F)nc2ccccc21 | -6% | -1%
COC(=O)c1c(NC(=O)COC(=O)[C@@H](NS(=O)(=O)c2cccc(Cl)c2)C(C)C)sc2c1CCC2 | 16µM* | -10%
CCOC(=O)c1c(NC(=O)c2cnn3c2NC(c2cccc(OC)c2)CC3C(F)(F)F)sc2c1CCCC2 (stereo not given) | 3.2µM* | -1%
Cc1ccc(Nc2c(-c3cccnc3)nc3ccc(Cl)cn23)cc1 | 7% | -2%
Cc1ccc(NC(=O)N2CCN(Cc3nc4ccc(C)cc4o3)CC2)c(Cl)c1 | 21% | -1%
COc1ccc(Nc2nc(-c3cccs3)cs2)cc1 | 16µM* | 0%
O=C(CSc1nnc2scc(-c3ccccc3)n12)N1CCN(Cc2ccccc2)CC1 | -9% | -5%
Cc1ccc(S(=O)(=O)Nc2ccc(-c3nc4cc(NS(=O)(=O)c5ccc(C)cc5)ccc4o3)cc2)cc1 | 7.9µM* | 2%
SMILES | Cruzain inh noDet | Cruzain inh Det
COc1cc(OC)cc(C(=O)NCC(=O)OCC(=O)c2cc(OC)ccc2OC)c1 | 0% | -17%
COc1ccc(N2CCN(Cc3cc(=O)oc4cc5c(cc34)CCCC5)CC2)cc1 | 13µM* | 0%
Nc1nnc(SCC(=O)NCCOc2ccccc2)s1 | ? | 28µM*
O=C(O)CCC(=O)Nc1ccc(N2CCCCCC2)cc1 | -5% | 3%
Cc1ccc(S(=O)(=O)c2nc(S(=O)(=O)c3ccc(C)cc3)c(NCc3ccco3)s2)cc1 | 32µM* | 0%
CC(C)OCCCNC(=O)Cc1ccc(NC(=O)N2CCCCc3ccccc32)cc1 | 2% | -4%
COc1ccc(C(=O)On2c(-c3ccc(Br)cc3)nc3ccccc3c2=O)cc1 | ? | -2%
Nc1ncnc2c1nc(Br)n2C1O[C@H]2COP(=O)(O)O[C@@H]2C1O (stereo not given in full) | 5% | -3%
O=C(Nc1cc(Cl)cc(Cl)c1)c1ccc(F)c(S(=O)(=O)N2CCc3ccccc32)c1 | 16µM* | 1%
COc1ccc(N2CCN(C(=O)CCn3cnc4onc(-c5ccc(F)cc5)c4c3=O)CC2)cc1 | -8% | 1%
Cc1nn(C)c2c1c(C(F)(F)F)cc(=O)n2CC(=O)NCc1ccccc1Cl | 6% | 0%
CCC(=O)Nc1cc(C(=O)OCc2ccc(C(=O)Oc3ccccc3)cc2)ccc1C | 13µM* | -2%

Bioassay records: PubChem BioAssay, National Center for Advancing Translational Sciences (NCATS)
